Gal4-VP16 FLuc – Gal4-VP16 reporter inhibition counter-screen; Drosophila S2 Gal4-VP16 UAS-luciferase, luminescence, 20 h; Potency, µM (titrated, usually from 53.6 µM), for the others: top-dose activity, negative = inhibition, hits mostly inhibitors; 3.5% of 310,000 active;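 note: Gal4-VP16 expression switched on by copper sulfate through the metallothionein promoter; potency is the fitted concentration of half-maximal effect; nearly all actives have a fitted effect of over 50% in size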
RORgamma inh – inhibitors of mouse ROR gamma transcriptional activity | P51450 | Drosophila S2 Gal4-RORgamma UAS-luciferase reporter, 20 h | Potency, µM (highest dose often 53.6 µM), for inactives: at the top dose activity change, negative = inhibition, hits mostly inhibitors | 5.4% of 310,000 active; note: potency is the fitted concentration of half-maximal effect; nearly all actives have a fitted effect of over 60% in size
Target sequence (P51450 whole entry, looked up, the tested form may be a part): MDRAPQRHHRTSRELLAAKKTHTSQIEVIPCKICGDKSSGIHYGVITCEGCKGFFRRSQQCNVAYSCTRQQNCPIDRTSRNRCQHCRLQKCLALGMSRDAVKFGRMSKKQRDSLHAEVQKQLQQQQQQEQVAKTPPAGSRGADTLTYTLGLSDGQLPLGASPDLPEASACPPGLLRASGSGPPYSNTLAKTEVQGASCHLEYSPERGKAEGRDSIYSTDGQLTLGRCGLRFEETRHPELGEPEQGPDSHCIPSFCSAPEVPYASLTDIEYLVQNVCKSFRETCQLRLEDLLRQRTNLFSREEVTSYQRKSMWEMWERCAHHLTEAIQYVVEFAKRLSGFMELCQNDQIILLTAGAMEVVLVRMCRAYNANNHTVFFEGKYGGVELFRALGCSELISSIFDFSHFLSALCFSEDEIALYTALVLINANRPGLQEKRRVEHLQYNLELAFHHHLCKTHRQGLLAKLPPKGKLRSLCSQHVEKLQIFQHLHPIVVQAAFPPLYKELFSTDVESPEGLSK
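Drosophila S2 cells stably expressing Gal4-DBD/mouse RORγ fusion under metallothionein promoter plus UAS-luciferase; compound 1 h, then 700 uM CuSO4 induction for 20 h at ambient temperature; inhibition read as reduced luminescence.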
TSHR antag – antagonists of human thyroid stimulating hormone receptor. TSHR-expressing cells, TSH-stimulated cAMP HTRF, 2 h; stronger effect = lower value. activity change, negative = inhibition, % at 11.5 µM. 0.2% of 330,000 active. AID 504810;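 active = activity change below a set negative limit, meaning inhibition stronger than a set level, cut at about -70% in these data; inconclusive = activity change between two set negative limits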
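Competitive HTRF cAMP read-out (cryptate anti-cAMP antibody, cAMP-d2; 30 min, room temperature) in freshly harvested TSHR cells. Compounds added before TSH at EC80 (4nM final), followed by 2 hours' incubation at 37 deg C.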
ELG1 repair inh – inhibitors of ELG1-dependent DNA repair in HEK293T cells; 2.3% of 330,000 active; Potency, µM (doses to about 46.1 µM), for inactives: top-dose activity change, negative = inhibition, most hits filed as inhibitors; HEK293T ELG1-luciferase reporter, luminescence, 16 h; DNA damage induced by 5-fluorouridine; note: potency is the fitted concentration of half-maximal effect; nearly all actives have a fitted effect of over 55% in size
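Overnight (16 hr) co-exposure of 2,000 cells/well to 5-fluorouridine and compound at 37 °C preceded detection. Luciferase was quantified via ONE-Glo luminescence; loss of signal denotes inhibition.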
Coupling enz – inhibits coupling enzyme system, counter-screen for aldolase hits | coupling enzyme system counterscreen, AmpLite Red fluorescence | activity change, negative = inhibition, % at 58.2 µM, hits read low | 0.67% of 290,000 active | AID 2472; in the data active = activity change below about -30%
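Coupling enzymes only (glyceraldehyde-3-phosphate) + compound, at 57.5 uM final, 10 min RT; add substrate/coupling/AmpLite Red mix, 20 min RT; fluorescence ex 525/em 598 nm. Actives flag coupling-system interference.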
* hit, by the source's call; [ ] = another dose, or the depositor's remark. Compounds with a hit are over-represented: about 8% of the library has one in this group of screens. Unless noted, calls come from the whole dose curve; as a rule, active = well fitted curve in the direction sought with a large enough effect; inconclusive = small, poorly fitted or top-dose-only effect, or another doubt; inactive = no such curve, though single readings can be large; an effect the other way counts as inactive or inconclusive. % is set by controls: 0 for no effect and ±100 for the full control effect.

Results for CO[C@H]1COC(=O)C/C=C\[C@@H](C)COC(=O)[C@@H](C)NC(=O)C/C=C\[C@@H]1C ?
Gal4-VP16 FLuc: 3%[10 µM]; RORgamma inh: 2%[10 µM]; Coupling enz: 3

How did CCOc1ccccc1/C=N/NC(=O)c1cccc(S(=O)(=O)N(CC)CC)c1 do in these assays?
Gal4-VP16 FLuc: 14%; RORgamma inh: -25%; TSHR antag: -1; ELG1 repair inh: inconclusive; Coupling enz: -38*

What do the screens show for `COc1ccc(C(=O)NCCSc2ccc(C)cc2)cc1`?
Gal4-VP16 FLuc: 2%; RORgamma inh: 14%; TSHR antag: -8; ELG1 repair inh: inconclusive; Coupling enz: -1

What do the screens show for `Cc1cc(Cl)c(S(=O)(=O)N2CCCC2)cc1OCC(N)=O`?
Gal4-VP16 FLuc: 11%; RORgamma inh: -27%; TSHR antag: 4; ELG1 repair inh: 12%; Coupling enz: 1

Results for O=C(N/N=C/CCc1ccccc1)c1ccc(CN2c3cccc4cccc(c34)S2(=O)=O)cc1 ?
Gal4-VP16 FLuc: inconclusive; RORgamma inh: 11µM*; TSHR antag: 11; ELG1 repair inh: -27%; Coupling enz: 3

What do the screens show for `CN1C/C(=C/c2ccncc2)C(=O)/C(=C/c2ccncc2)C1`?
Gal4-VP16 FLuc: 4µM*; RORgamma inh: 13µM*; TSHR antag: 17; ELG1 repair inh: inconclusive; Coupling enz: -13

Results for COc1ccccc1NC(=S)N1CCN(c2nc(-c3ccccc3)cs2)CC1 ?
Gal4-VP16 FLuc: inconclusive; RORgamma inh: 14µM*; TSHR antag: -10; ELG1 repair inh: -8%; Coupling enz: 0

What do the screens show for `Cc1c(N=C2NC(=O)/C(=C/c3ccc(O)cc3)S2)c(=O)n(-c2ccccc2)n1C`?
Gal4-VP16 FLuc: inconclusive; RORgamma inh: 5µM*; TSHR antag: -6; ELG1 repair inh: 12%; Coupling enz: 7

What do the screens show for `COC(=O)c1sc(N2CCN(c3ccc(Cl)cc3)CC2)nc1N`?
Gal4-VP16 FLuc: -14%; RORgamma inh: inconclusive; TSHR antag: -26; ELG1 repair inh: 23µM*; Coupling enz: 2

Results for CC(=O)c1c(C)[nH]c(C(=O)OCC(=O)NCCc2ccc(Cl)cc2)c1C ?
Gal4-VP16 FLuc: 0%; RORgamma inh: 13%; TSHR antag: -18; ELG1 repair inh: inconclusive; Coupling enz: 3

Results for CC(OC(=O)c1ccc(Cl)cc1)C(=O)NCC1CCCCC1 (stereo not drawn) ?
TSHR antag: -17; ELG1 repair inh: 9%

What do the screens show for `Cc1cccc(OCCCn2c(=O)sc3ccccc32)c1`?
Gal4-VP16 FLuc: -24%; RORgamma inh: 8.9µM*; TSHR antag: 10; ELG1 repair inh: inconclusive; Coupling enz: -10

Results for O=c1[nH]c2sc3c(c2c(=O)n1Cc1ccccc1)CCC3 ?
Gal4-VP16 FLuc: -1%; RORgamma inh: -15%[10 µM]; TSHR antag: 25; ELG1 repair inh: 1%; Coupling enz: 2

Results for COc1ccccc1NC(=S)N1CCCc2ccccc21 ?
Gal4-VP16 FLuc: -10%; RORgamma inh: 2.8µM*; TSHR antag: 25; ELG1 repair inh: inconclusive; Coupling enz: 0

How did Cc1ccc(/C=N/Nc2nc3ccccc3[nH]2)s1 do in these assays?
Gal4-VP16 FLuc: 5µM*; RORgamma inh: 4.5µM*; TSHR antag: 6; ELG1 repair inh: inconclusive; Coupling enz: -2

How did COc1ccc(OC)c(/C=N/NC(=S)NCCc2ccccc2)c1 do in these assays?
Gal4-VP16 FLuc: 11µM*; RORgamma inh: 40µM*; TSHR antag: -8; ELG1 repair inh: inconclusive; Coupling enz: 0

How did Cc1nn(CC(=O)N2CCN(S(=O)(=O)c3ccccc3)CC2)c(C)c1[N+](=O)[O-] do in these assays?
TSHR antag: -10; ELG1 repair inh: 0%

Results for Cc1ccc(O)c(CO)n1 ?
Gal4-VP16 FLuc: -7%; RORgamma inh: 14%; TSHR antag: -4; ELG1 repair inh: -16%; Coupling enz: 3
